Results on 13 compounds are retold here after PubChem BioAssay (NCI).

About 83,000 compounds went through this panel and 20% of them were active in at least one assay; those are over-represented in the sample as a whole.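 96-well plates, one dose, 48 hours. Percent growth reported; active if below 10.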 A number with no mark means an inactive call. The source made the active and inactive calls.

Among the test systems are DU-145 prostate; K-562 leukemia; MALME-3M melanoma; MDA-MB-231 breast; RXF 393 renal; SF-268 CNS; SF-295 CNS; SF-539 CNS; UACC-257 melanoma; M14 melanoma.
Assay in all cases: NCI-60 one-dose screen, 48 h (100 = growth as untreated, 0 = no growth, -100 = all killed)
What all share (conditions): 10 µM unless noted

For the compound `Cn1c(NCCc2ccc(O)c(O)c2)nc2c1c(=O)n(Cc1ccc(Cl)c(Cl)c1)c(=O)n2C`, the growth in the test on DU-145 prostate was 74.5%; in the test with K-562 leukemia, 79.6%; in the test with MALME-3M melanoma it was 75.7%; with MDA-MB-231 breast, 69.5%; with RXF 393 renal, 72%; in the test with SF-268 CNS, 64.8%. For the same compound, the growth is 97.3% in the test on SF-295 CNS, 75.6% with SF-539 CNS, 84.6% in the test on UACC-257 melanoma and 85.6% in the test on M14 melanoma.

Regarding `C=C(C)[C@@H]1CC[C@]2(C(=O)OC)CC[C@]3(C)[C@H](CC[C@@H]4[C@@]5(C)C/C(=C/c6ccc(OC)cc6)C(=O)C(C)(C)[C@@H]5CC[C@]43C)[C@@H]12`, the growth with DU-145 prostate is 91.1%; in the test on K-562 leukemia, 3.32% (active); in the test on MALME-3M melanoma it was 99.7%; in the test on MDA-MB-231 breast it was 108%; in the test on RXF 393 renal, 66.9%; in the test with SF-268 CNS, 90.7%. The growth in the test with SF-295 CNS is 99.9%; in the test with SF-539 CNS, 90.3%; in the test with UACC-257 melanoma, 104%; in the test with M14 melanoma, 91%.

As for `COc1cccc(-c2nn(C(C)(C)C)cc2-c2ccnc(NCCCNS(=O)(=O)c3ccc(C)cc3)c2)c1`, the growth in the test with DU-145 prostate is 107%; with K-562 leukemia it was 101%; with MALME-3M melanoma, 101%; with MDA-MB-231 breast it was 112%; in the test on RXF 393 renal, 109%; in the test on SF-268 CNS it was 105%. The growth with SF-295 CNS was 103%; in the test with SF-539 CNS it was 115%; with UACC-257 melanoma it was 111%; in the test with M14 melanoma it was 105%.

For `CC(O)CN1CC(O)=C(c2nc3ccccc3s2)C1=N` (stereo not given), the growth was 115% in the test on DU-145 prostate; 105% in the test with K-562 leukemia; 97.6% with MALME-3M melanoma; 108% in the test with MDA-MB-231 breast; 113% in the test on RXF 393 renal; 108% in the test with SF-268 CNS. Besides, the growth was 129% in the test on SF-295 CNS, 104% in the test with SF-539 CNS, 119% in the test with UACC-257 melanoma and 114% in the test on M14 melanoma.

As to `COc1ccccc1NS(=O)(=O)c1ccc2oc(SC(C)C)nc2c1`, the growth in the test on DU-145 prostate was 98.9%; with K-562 leukemia it was 45.8%; in the test with MALME-3M melanoma it was 81.7%; in the test with MDA-MB-231 breast, 86.5%; with RXF 393 renal, 107%; in the test with SF-268 CNS it was 89.8%. Also, the growth in the test on SF-295 CNS was 88.5%; in the test with SF-539 CNS, 103%; in the test on UACC-257 melanoma, 71.8%; in the test with M14 melanoma it was 110%.

As to `Oc1cccc2ccc(N/N=C/c3cc(CN4CCOCC4)c(O)c4ncccc34)nc12`, the growth in the test on DU-145 prostate was 22.4%; with K-562 leukemia, 13.4%; with MALME-3M melanoma, 16.3%; with MDA-MB-231 breast, 20%; with RXF 393 renal it was 10.4%; in the test with SF-268 CNS, 18.7%. Besides, the growth with SF-295 CNS is 17.5%; in the test with SF-539 CNS, 9.66% (active); in the test on UACC-257 melanoma, 17.8%; in the test with M14 melanoma, 4.83% (active).

Take `COc1ccc2c(c1)c(-c1nonc1-c1cn(C)c3ccccc13)cn2C`: the growth in the test on DU-145 prostate is 14.7%; with K-562 leukemia, 10.5%; in the test with MALME-3M melanoma, 51.9%; with MDA-MB-231 breast, 28.4%; in the test with RXF 393 renal it was -9.91% (active); in the test on SF-268 CNS it was 63%. For the same compound, the growth in the test on SF-295 CNS was 32%; in the test on SF-539 CNS, -9.13% (active); with UACC-257 melanoma it was 66.5%; in the test on M14 melanoma, 24.4%.

With `CSc1nc(NCc2ccccc2)c(C#N)c(-c2cccc([N+](=O)[O-])c2)n1`, the growth was 103% in the test with DU-145 prostate; 90.7% in the test with K-562 leukemia; 113% in the test on MALME-3M melanoma; 82.7% with MDA-MB-231 breast; 102% in the test with RXF 393 renal; 94.3% in the test on SF-268 CNS. Moreover, the growth in the test with SF-295 CNS is 98.9%; with SF-539 CNS it was 104%; with UACC-257 melanoma, 109%; in the test on M14 melanoma it was 98%.

Consider `C#CCOc1ccc2ncnc(N3CCC(NC(=O)CCl)CC3)c2c1`, for which the growth in the test on DU-145 prostate was 72.8% [8.25 µM]; in the test on K-562 leukemia it was 81.5% [8.25 µM]; in the test with MALME-3M melanoma, 83.9% [8.25 µM]; in the test on MDA-MB-231 breast, 96.1% [8.25 µM]; with RXF 393 renal it was 16% [8.25 µM]; with SF-268 CNS, 49.1% [8.25 µM]. The growth in the test with SF-295 CNS was 109% [8.25 µM]; in the test with SF-539 CNS it was 74.6% [8.25 µM]; with UACC-257 melanoma it was 79.7% [8.25 µM]; in the test with M14 melanoma, 72.8% [8.25 µM].

Consider `Cc1[nH]c(-c2ccc3cc[nH]c3c2)c2c1C(=O)CCCC2`, for which the growth in the test with DU-145 prostate is 79.1%; in the test on K-562 leukemia, 26.2%; in the test on MALME-3M melanoma it was 56.2%; with MDA-MB-231 breast it was 43.2%; with RXF 393 renal, 68.1%; with SF-268 CNS, 64.8%. In addition, the growth with SF-295 CNS was 38.8%; in the test on SF-539 CNS it was 48.6%; in the test on UACC-257 melanoma it was 47.7%; in the test on M14 melanoma, 51.6%.

As for `O=C(N=Nc1c(O)[nH]c2ccccc12)c1cc(-c2ccccc2)on1`, the growth is 113% with DU-145 prostate; 104% in the test with K-562 leukemia; 100% in the test on MALME-3M melanoma; 93.1% in the test on MDA-MB-231 breast; 118% with RXF 393 renal; 101% in the test on SF-268 CNS. Further, the growth in the test on SF-295 CNS was 98.2%; in the test on SF-539 CNS it was 97.4%; with UACC-257 melanoma, 106%; with M14 melanoma, 104%.

For `CN1CCN(CCCOc2cccc3nc(Nc4cc(Cl)cc(Cl)c4)ccc23)CC1`, the growth with DU-145 prostate is -23.8% (active); with K-562 leukemia, -54.7% (active); in the test on MALME-3M melanoma, -53.5% (active); with MDA-MB-231 breast it was -44.6% (active); with RXF 393 renal, 38.8%; in the test with SF-268 CNS, 16%. Also, the growth in the test with SF-295 CNS was 40.2%; in the test on SF-539 CNS it was 7.62% (active); with UACC-257 melanoma, -44.6% (active); in the test on M14 melanoma it was -55.7% (active).

On to `CC(=O)O[C@H]1CC[C@]2(C)[C@H]3CC=C4[C@@H]5CC(C)(C)CC[C@]5(C(=O)NCCNCCNCCN)CC[C@@]4(C)[C@]3(C)CC[C@H]2C1(C)C`, for which the growth was 17% in the test on DU-145 prostate; -11.3% (active) in the test with K-562 leukemia; 73.5% in the test with MALME-3M melanoma; -42.9% (active) in the test on MDA-MB-231 breast; 65.4% in the test with RXF 393 renal; 87.1% in the test with SF-268 CNS. Besides, the growth was 102% in the test on SF-295 CNS, 86.2% in the test on SF-539 CNS, 93.1% with UACC-257 melanoma and 23.8% in the test on M14 melanoma.
